# This is part of a sample that, as a whole, favours compounds with a hit. Of some 79,000 tested, about 15% had one in any assay. Unmarked numbers belong to inactive results. Calls of active or inactive are those of the source. Rule as the data show it: active = growth inhibition above about 70%; inactive = the rest.
# What was measured:
# [1] = NCI Yeast Anticancer Drug Screen. Data for the rad52 strain (AID 147);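 also: 0% = growth of vehicle-treated control cultures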; details: S. cerevisiae rad52 mutant growth inhibition, stronger effect = higher value
# Summary of the method: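 The repair-mutant yeast strain was incubated with compounds, then growth was read and inhibition derived relative to vehicle.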
# [2] = NCI Yeast Anticancer Drug Screen. Data for the wt1 strain (AID 149);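 also: 0% = growth of vehicle-treated wt1 cultures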; details: S. cerevisiae wt1 strain (SPY 50644) growth inhibition, stronger effect = higher value
# Summary of the method: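 Yeast wt1 strain exposed to compounds; growth inhibition measured relative to vehicle-treated controls.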
# [3] = NCI Yeast Anticancer Drug Screen. Data for the rad50EPP+ strain (AID 151);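 also: 0% = growth of vehicle-treated control cultures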; details: S. cerevisiae rad50 mutant strain, stronger effect = higher value
# Summary of the method: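 Vehicle-normalised growth inhibition; rad50EPP+ yeast strain, altered in DNA damage repair, compound-treated.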
# [4] = NCI Yeast Anticancer Drug Screen. Data for the mgt1 strain (AID 153); details: S. cerevisiae mgt1 mutant growth inhibition, stronger effect = higher value
# Summary of the method: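 Vehicle-normalized growth inhibition is determined in mgt1 yeast, a strain selected for a defined alteration in DNA repair or cell cycle control.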
# [5] = NCI Yeast Anticancer Drug Screen. Data for the rad50 strain (AID 155);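 also: 0% = growth of vehicle-only cultures of the same strain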; details: S. cerevisiae rad50 strain growth inhibition, stronger effect = higher value
# Summary of the method: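 Yeast carrying a defined DNA repair defect were exposed to test compounds, and growth was compared with vehicle-treated controls to give percent inhibition.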
# [6] = NCI Yeast Anticancer Drug Screen. Data for the mec2-1 strain (AID 157); details: S. cerevisiae mec2-1 strain, stronger effect = higher value
# Summary of the method: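 Mutant yeast (mec2-1) grown with compound; growth inhibition relative to vehicle control reported.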
# [7] = NCI Yeast Anticancer Drug Screen. Data for the rad14 strain (AID 159);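 also: 0% = growth of vehicle-treated control cultures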; details: S. cerevisiae rad14 strain growth inhibition, stronger effect = higher value
# Summary of the method: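 Yeast cells carrying a defined DNA-repair defect were exposed to compounds, and growth inhibition was calculated relative to vehicle-treated control cultures.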
# [8] = NCI Yeast Anticancer Drug Screen. Data for the sgs1 mgt1 strain (AID 161);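 also: 0% = growth of cultures given vehicle only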; details: S. cerevisiae sgs1 mgt1 strain, stronger effect = higher value
# Summary of the method: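 Percent growth inhibition was derived by comparing compound-exposed mutant yeast with vehicle-exposed cultures. The strain carries alterations in DNA damage repair.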
# [9] = NCI Yeast Anticancer Drug Screen. Data for the CLN2oe strain (AID 163);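 also: 0% = growth of vehicle-only control cultures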; details: S. cerevisiae CLN2oe strain, stronger effect = higher value
# Summary of the method: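 Compounds are applied to yeast harbouring a defined cell-cycle control change; reduced growth compared with vehicle-treated controls gives the value.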
# [10] = NCI Yeast Anticancer Drug Screen. Data for the cln2 rad14 strain (AID 165);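 also: 0% = growth equal to vehicle treated cultures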; details: S. cerevisiae cln2 rad14 strain, stronger effect = higher value
# Summary of the method: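 Readout is yeast growth inhibition versus vehicle-treated controls, using a strain with cln2 and rad14 alterations exposed to compound.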
# [11] = NCI Yeast Anticancer Drug Screen. Data for the bub3 strain (AID 167); details: S. cerevisiae bub3 mutant strain, stronger effect = higher value
# Summary of the method: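 Compounds were applied to a genetically altered yeast strain carrying a cell-cycle control defect. Growth inhibition was scored against vehicle-treated controls.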
# [12] = NCI Yeast Anticancer Drug Screen. Data for the wt2 strain (AID 169);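 also: 0% = growth of vehicle-treated yeast cultures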; details: S. cerevisiae wt2 strain growth inhibition, stronger effect = higher value
# Summary of the method: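 Against vehicle-treated controls, the growth of yeast exposed to each compound was compared, and the inhibition was recorded.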
# [13] = NCI Yeast Anticancer Drug Screen. Data for the mlh1 strain (AID 171);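 also: 0% = growth of vehicle-treated control cultures of the same strain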; details: S. cerevisiae mlh1 strain growth inhibition, stronger effect = higher value
# Summary of the method: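 Measured: yeast growth. Reference: vehicle-treated controls. Organism: strain with a defined alteration affecting DNA damage repair or cell cycle control, treated with compound.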
# [14] = NCI Yeast Anticancer Drug Screen. Data for the sgs1 strain (AID 173);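 also: 0% = growth of vehicle-only control cultures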; details: S. cerevisiae sgs1 mutant, stronger effect = higher value
# Summary of the method: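 Each compound was added to cultures of the altered yeast strain. Growth was recorded, and inhibition was derived by comparison with vehicle controls.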
# [15] = NCI Yeast Anticancer Drug Screen. Data for the mlh1 rad18 strain (AID 175); details: S. cerevisiae mlh1 rad18 strain growth inhibition, stronger effect = higher value
# Summary of the method: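 Genetically defined yeast (DNA repair-deficient) exposed to compounds; growth inhibition determined relative to vehicle.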
# [16] = NCI Yeast Anticancer Drug Screen. Data for the rad18 strain (AID 177); details: S. cerevisiae rad18 mutant growth inhibition, stronger effect = higher value
# Summary of the method: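 Vehicle-treated cultures served as the baseline for scoring compound-induced growth inhibition in DNA-repair-mutant yeast.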
# [17] = at 5.0 µM (retest, dose inferred, filed as 0.5)
# [18] = at 50.0 µM (retest, dose inferred, filed as 5.0)
smiles,measurement,setting,value
CNC(=O)OCc1c(COC(=O)NC)c(C)n(-c2ccc(Br)cc2)c1C,growth inhibition,[1]; at 1.2 µM,-7%
same,growth inhibition,[1]; at 3.7 µM,-6%
same,growth inhibition,[1]; at 11.0 µM,-8%
same,growth inhibition,[1]; at 33.0 µM,6%
same,growth inhibition,[1]; at 100.0 µM,87% (active)
same,growth inhibition,[2]; at 1.2 µM,-41%
same,growth inhibition,[2]; at 3.7 µM,-38%
same,growth inhibition,[2]; at 11.0 µM,-37%
same,growth inhibition,[2]; at 33.0 µM,-32%
same,growth inhibition,[2]; at 100.0 µM,98% (active)
same,growth inhibition,[3]; at 1.2 µM,-25%
same,growth inhibition,[3]; at 3.7 µM,-19%
same,growth inhibition,[3]; at 11.0 µM,-24%
same,growth inhibition,[3]; at 33.0 µM,-25%
same,growth inhibition,[3]; at 100.0 µM,-3%
same,growth inhibition,[4]; at 1.2 µM,-15%
same,growth inhibition,[4]; at 3.7 µM,-17%
same,growth inhibition,[4]; at 11.0 µM,-20%
same,growth inhibition,[4]; at 33.0 µM,14%
same,growth inhibition,[4]; at 100.0 µM,99% (active)
same,growth inhibition,[5]; at 1.2 µM,-15%
same,growth inhibition,[5]; at 3.7 µM,-27%
same,growth inhibition,[5]; [17],27%
same,growth inhibition,[5]; at 11.0 µM,-17%
same,growth inhibition,[5]; at 33.0 µM,-2%
same,growth inhibition,[5]; [18],46%
same,growth inhibition,[5]; at 50.0 µM,30.4%
same,growth inhibition,[5]; at 100.0 µM,91% (active)
same,growth inhibition,[6]; at 1.2 µM,-37%
same,growth inhibition,[6]; at 3.7 µM,-24%
same,growth inhibition,[6]; [17],22%
same,growth inhibition,[6]; at 11.0 µM,-23%
same,growth inhibition,[6]; at 33.0 µM,-8%
same,growth inhibition,[6]; [18],23%
same,growth inhibition,[6]; at 50.0 µM,13%
same,growth inhibition,[6]; at 100.0 µM,97% (active)
same,growth inhibition,[7]; at 1.2 µM,-23%
same,growth inhibition,[7]; at 3.7 µM,-16%
same,growth inhibition,[7]; at 11.0 µM,-7%
same,growth inhibition,[7]; at 33.0 µM,73% (active)
same,growth inhibition,[7]; at 100.0 µM,98% (active)
same,growth inhibition,[8]; [17],4%
same,growth inhibition,[8]; [18],-61%
same,growth inhibition,[8]; at 50.0 µM,78% (active)
same,growth inhibition,[9]; at 1.2 µM,-7%
same,growth inhibition,[9]; at 3.7 µM,0%
same,growth inhibition,[9]; at 11.0 µM,-1%
same,growth inhibition,[9]; at 33.0 µM,-2%
same,growth inhibition,[9]; at 100.0 µM,69%
same,growth inhibition,[10]; [17],10%
same,growth inhibition,[10]; [18],-81%
same,growth inhibition,[10]; at 50.0 µM,30%
same,growth inhibition,[11]; at 1.2 µM,-29%
same,growth inhibition,[11]; at 3.7 µM,-18%
same,growth inhibition,[11]; [17],0%
same,growth inhibition,[11]; at 11.0 µM,-18%
same,growth inhibition,[11]; at 33.0 µM,41%
same,growth inhibition,[11]; [18],-63%
same,growth inhibition,[11]; at 50.0 µM,85% (active)
same,growth inhibition,[11]; at 100.0 µM,98% (active)
same,growth inhibition,[12]; at 1.2 µM,-28%
same,growth inhibition,[12]; at 3.7 µM,-19%
same,growth inhibition,[12]; at 11.0 µM,-19%
same,growth inhibition,[12]; at 33.0 µM,-13%
same,growth inhibition,[12]; at 100.0 µM,96% (active)
same,growth inhibition,[13]; at 1.2 µM,-26%
same,growth inhibition,[13]; at 3.7 µM,-13%
same,growth inhibition,[13]; at 11.0 µM,9%
same,growth inhibition,[13]; at 33.0 µM,59%
same,growth inhibition,[13]; at 100.0 µM,97% (active)
same,growth inhibition,[14]; at 1.2 µM,15%
same,growth inhibition,[14]; at 3.7 µM,12%
same,growth inhibition,[14]; at 11.0 µM,19%
same,growth inhibition,[14]; at 33.0 µM,32%
same,growth inhibition,[14]; at 100.0 µM,96% (active)
same,growth inhibition,[15]; [17],25%
same,growth inhibition,[15]; [18],84% (active)
same,growth inhibition,[15]; at 50.0 µM,86.8% (active)
same,growth inhibition,[16]; at 1.2 µM,-19%
same,growth inhibition,[16]; at 3.7 µM,-12%
same,growth inhibition,[16]; at 11.0 µM,-5%
same,growth inhibition,[16]; at 33.0 µM,43%
same,growth inhibition,[16]; at 100.0 µM,96% (active)

# From PubChem BioAssay (NCI)
